Where “and” joins values, the source holds several entries; their conditions need not be identical. Equal values may be shown once. Results filed as inconclusive are left out. Calls of active or inactive are those of the source. Unless noted, the call rests on the fitted dose curve; in most records, active means well fitted curve in the direction sought with a large enough effect; inconclusive means small, poorly fitted or top-dose-only effect, or another doubt; inactive means no such curve, though single readings can be large; an effect the other way counts as inactive or inconclusive.

Assay [1] can be described thus: qHTS profiling for inhibitors of Plasmodium falciparum proliferation (AID 504749). Further: potency means the concentration at half of the fitted maximal effect.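 On activity, negative = inhibition: 0% = DMSO vehicle and full inhibition = artemisinin control.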 On all read-outs here: nearly all actives have a fitted effect of over 60% in size. Particulars: P. falciparum in erythrocytes, SYBR Green DNA, 72 h; for activity, negative = inhibition: at 28.7 µM (top of the series). In short, it runs like this:
(§1)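 Infected RBCs, 0.3% parasitemia/2.5% Hct final; cpd 72 h, 37 C, 5% CO2; lysis buffer with saponin/triton/SYBR Green I, o/n RT dark; FI 485/535; norm. to artemisinin (0.29 uM) and DMSO.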

The subject of assay [2] is 3D7. Described as above. The note with it: P. falciparum in erythrocytes, SYBR Green DNA, 72 h; series mostly up to 28.7 µM. In short, it runs like this:
as §1

For assay [3], the system named is 7G8. The assay is described as above. Particulars: P. falciparum in erythrocytes, SYBR Green DNA, 72 h; series mostly up to 28.7 µM. The method, boiled down:
as §1

Assay [4] has as its system AA1029. The description is as above. Particulars: P. falciparum in erythrocytes, SYBR Green DNA, 72 h; series mostly up to 28.7 µM. In short, it runs like this:
as §1

Assay [5] concerns AS120. The description is as above. The note with it: P. falciparum in erythrocytes, SYBR Green DNA, 72 h; series mostly up to 28.7 µM. In short, it runs like this:
as §1

Assay [6] in a line: qHTS for identification of novel therapeutic agents for treatment of microphthalmiaassociated transcription factor (MiT) renal cell carcinoma (RCC) (AID 1963991; calls by dose curve; further: potency means the concentration at half of the fitted maximal effect). Particulars: CellTiter-Glo, 48 h; for z-score: stronger effect = lower value. The text has this: PI: Marston Linehan Ph.D.
Urologic Oncology Branch, Center for Cancer Research (CCR)
National Cancer Institute (NCI), National Institute of Health (NIH), Bethesda, Maryland
MiT-Renal Cell Carcinoma (RCC) is characterized by genomic translocations involving microphthalmia-associated transcription factor (MiT) family members TFE3, TFEB, or MITF. MiT-RCC represents a specific subtype of sporadic RCC that is predominantly seen in young patients and can present with heterogeneous histological features making diagnosis challenging. Moreover, the disease biology of this aggressive cancer is poorly understood and there is no accepted standard of care therapy for patients with advanced disease. Tumor-derived cell lines have been established from human TFE3-RCC providing useful models for preclinical studies. TFE3-RCC tumor derived cell lines and their tissues of origin were characterized by IHC and gene expression analyses. An unbiased high-throughput drug screen was performed to identify novel therapeutic agents for treatment of MiT-RCC. Potential therapeutic candidates were validated in in vitro and in vivo preclinical studies. Mechanistic assays were conducted to confirm the on-target effects of drugs. The results of a high-throughput small molecule drug screen utilizing three TFE3-RCC tumor-derived cell lines identified five classes of agents with potential pharmacological efficacy, including inhibitors of phosphoinositide-3-kinase (PI3K) and mechanistic target of rapamycin (mTOR), and several additional agents, including the transcription inhibitor Mithramycin A. Upregulation of the cell surface marker GPNMB, a specific MiT transcriptional target, was confirmed in TFE3-RCC and evaluated as a therapeutic target using the GPNMB-targeted antibody-drug conjugate CDX-011. […] The results of the high-throughput drug screen and validation studies in TFE3-RCC tumor-derived cell lines have provided in vitro and in vivo preclinical data supporting the efficacy of the PI3K/mTOR inhibitor.
SEQUENCE No. (e.g., 1, 2, 3, etc.); […] (e.g., Cells, Incubation, Reagent, etc.); VALUE; DESCRIPTION.
1; Cells; 3 uL; white, solid-bottom Grenier assay plate.
2; Compounds; 23 nL; Kalypsis pin-tool (Wako USA).
3; Incubation; 48 hr; 37 C, 5% CO2, 95% humidity.
4; Reagent; 3 uL; CellTiter-Glo reagent (Promega).
5; Incubation; 15 min; room temperature.
6; Detection; Luminescence; ViewLux plate reader (PerkinElmer).
NOTES (numbers refer to Sequence numbers above)
1. Quantitative high-throughput screening (qHTS) of 1912 pharmacologically defined small molecule compounds was conducted on three TFE3-fusion cell lines bearing three different fusion partners (UOK109, UOK124, UOK145). Briefly, 500 cells in complete growth media were plated into white, solid-bottom, 1536-well tissue culture treated plates (Grenier Cat. 789173-F) using a Multidrop Combi cassette dispenser.
2. Twenty-three nanoliter of 1912 pharmacologically defined small molecule compounds of the NCATS Mechanism Interrogation PlatE (MIPE) version 4.0 were added to each assay plate using a Pintool Dispenser (Wako) equipped with 1536 pin head.
3. Plates were covered with stainless steel gasketed lids and incubated for 48 hours at standard cell culture conditions.
4. Viability was assessed by adding 3uL of CellTiter-Glo detection reagent (Promega).
5. Plates were covered with gasket lids and incubated for 15 minutes at room temperature.
6. Luminescence was measured on a ViewLux plate reader (PerkinElmer). Post-screen data processing used DMSO controls as 100% viability and empty wells as 0% viability and dose response curve fitting was done for all 11 concentrations for each compound.

Assay [7] in a line: Dual reporter qHTS for agonist of Pregnane X Receptor (hPXR) against the NCATS DSHEA and TCM libraries: Fluorescence readout (AID 1920058). Further: 0% is about no effect. The note with it: PXR dual reporter cells; series mostly up to 40 µM. The method, boiled down:
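hPXR-Luc HepG2 cells, 2000/well in charcoal-stripped serum, attached 5 h, dosed for ~24 h at 37 °C. Fluorescence read is CellTiter-Fluor viability (Ex/Em 405/540 nm); rifampicin positive, tetraoctyl ammonium bromide (92 µM) cytotoxicity controls.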

For assay [8], the target named is Nuclear receptor subfamily 1 group I member 2 (Homo sapiens) (UniProt O75469). In words: Dual reporter qHTS for agonist of Pregnane X Receptor (hPXR) against the NCATS DSHEA and TCM libraries: Luminescence readout (AID 1920059). Further: 0% is about no effect. The note with it: hPXR dual reporter cells, luciferase luminescence agonist; series mostly up to 40 µM. The method, boiled down:
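Luminescent PXR reporter read (ONE-Glo) after a CellTiter-Fluor viability read, following 24 h, 37C treatment of HepG2 cells stably carrying hPXR-Luc.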

Assay [9] shares this target. The assay can be described thus: Dual reporter qHTS for antagonist of Pregnane X Receptor (hPXR) against the NCATS DSHEA and TCM libraries: Luminescence Readout (AID 1920060). Further: 0% is about no effect. Particulars: hPXR dual reporter cells, luciferase luminescence, antagonist mode; series mostly up to 40 µM. In short, it runs like this:
(§2)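 Rifampicin-stimulated (2 uM final) hPXR-luciferase HepG2 cells were treated for 24 h with DSNP/TCM substances. Viability came from CellTiter-Fluor fluorescence, reporter activity from ONE-Glo luminescence.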

A short description of assay [10]: Dual reporter qHTS for antagonist of Pregnane X Receptor (hPXR) against the NCATS DSHEA and TCM libraries: Fluorescence Readout (AID 1920061). Further: 0% is about no effect. The note with it: PXR dual reporter cells, antagonist mode; series mostly up to 40 µM. In short, it runs like this:
as §2

Setting [11] is: TFE3-RCC UOK109 viability, measured here: UOK109 Z-AUC.
The mark [12] stands for this setting: TFE3-RCC viability, measured here: UOK124 Z-AUC.
The mark [13] stands for this setting: TFE3-RCC viability, measured here: UOK145 Z-AUC.

Sequence of Nuclear receptor subfamily 1 group I member 2 (Homo sapiens) (O75469 whole entry, looked up): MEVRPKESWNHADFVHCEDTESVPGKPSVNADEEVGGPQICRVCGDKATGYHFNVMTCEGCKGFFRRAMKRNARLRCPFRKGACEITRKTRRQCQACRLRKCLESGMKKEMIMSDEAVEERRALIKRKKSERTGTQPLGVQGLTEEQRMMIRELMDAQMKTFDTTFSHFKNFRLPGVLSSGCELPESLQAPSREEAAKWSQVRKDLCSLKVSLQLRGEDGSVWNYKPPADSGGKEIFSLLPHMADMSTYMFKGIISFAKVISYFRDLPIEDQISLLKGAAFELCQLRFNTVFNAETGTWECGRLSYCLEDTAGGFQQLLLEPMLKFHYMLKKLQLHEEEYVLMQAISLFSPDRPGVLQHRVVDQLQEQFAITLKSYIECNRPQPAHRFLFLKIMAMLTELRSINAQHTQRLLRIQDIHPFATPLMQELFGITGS

As to `Clc1ccc(CO/N=C(\Cn2ccnc2)c2ccc(Cl)cc2Cl)c(Cl)c1`, the Potency in assay [1] (parasite line A) is 3.55 µM (active); in assay [1] (parasite line B), 2.82 µM (active); in assay [2] it was 2.82 µM (active); in [3], 1.12 µM (active); in assay [4], 5.01 µM (active); in assay [5] it was 2.24 µM (active).

On to `C[C@@H]1C[C@@H]([C@H](O)CC2CC(=O)NC(=O)C2)C(=O)[C@@H](C)C1`, for which the Potency in [6] (TFE3-RCC UOK109 viability) was 0.0469 µM (active). Besides, the z-score in [6] (setting [11]) was -2.25; in assay [6] (setting [12]), -1.12; in [6] (setting [13]) it was -1.24.

In the case of `C[C@]12CC[C@H](O)CC1=CC[C@@H]1[C@@H]2CC[C@]2(C)C(=O)CC[C@@H]12`, the result in [7], in assay [8], in assay [9] and in assay [10] was inactive.

Regarding `Oc1c(Br)cc(Br)cc1Br`, the figures for the activity, negative = inhibition in [1] (parasite line A) and in assay [1] (parasite line B) were 0.526% (inactive) and -0.833% (inactive), respectively. Besides, the Potency result in assay [2], in assay [3], in assay [4] and in assay [5] was “inactive” in each case.

Take `O=C(O)c1nn(Cc2ccc(Cl)cc2Cl)c2ccccc12`: the results for the z-score in [6] (setting [11]), in [6] (setting [12]) and in assay [6] (setting [13]) were 0.154, 0.856 and -0.814, respectively. Moreover, the activity, negative = inhibition is -9.19% (inactive) in assay [1] (parasite line A) and -4.8% (inactive) in assay [1] (parasite line B). In addition, the Potency entry in [2], in assay [3], in [4] and in assay [5] was “inactive” in each case.

As to `CCN(Cc1ccc(Cl)nc1)/C(=C/[N+](=O)[O-])NC`, the figures for the activity, negative = inhibition in [1] (parasite line A) and in assay [1] (parasite line B) were 8.19% (inactive) and -9.95% (inactive), respectively. Moreover, the Potency entry in assay [2], in assay [3], in assay [4] and in assay [5] was “inactive” each time.

With `CCOC(=O)NC(O)C(Cl)(Cl)Cl` (configuration not stated), the activity, negative = inhibition was 5.94% (inactive) in assay [1] (parasite line A) and 0.346% (inactive) in [1] (parasite line B). Also, the Potency entry in assay [2], in assay [3], in assay [4] and in assay [5] was “inactive” in each case.

On to `CC[n+]1c(-c2ccccc2)c2cc(N)ccc2c2ccc(N)cc21`, for which the Potency in assay [1] (parasite line A) was 158 nM (active) and 447 nM (active); in assay [1] (parasite line B) it was 112 nM (active) and 316 nM (active); in assay [2], 158 nM (active) and 251 nM (active); in assay [3] it was 39.8 nM (active) and 70.8 nM (active); in [4], 112 nM (active) and 355 nM (active); in [5], 100 nM (active) and 282 nM (active).

Turning to `CN(C)C(=S)SSC(=S)N(C)C`, the Potency in assay [1] (parasite line A) is 2.51 µM (active); in [1] (parasite line B), 3.16 µM (active); in assay [2], 1.58 µM (active); in assay [3] it was 1.12 µM (active); in assay [4], 2.24 µM (active); in assay [5], 3.55 µM (active).

Regarding `CCS(=O)(=O)C(C)(C)S(=O)(=O)CC`, the activity, negative = inhibition is 9.89% (inactive) in assay [1] (parasite line A) and 19.2% (inactive) in assay [1] (parasite line B). Further, the Potency entry in assay [2], in assay [3], in [4] and in assay [5] was “inactive” each time.

For `CCCCCCCCCCCC[N+](C)(C)CCOc1ccccc1`, the Potency is 3.55 µM (active) in [1] (parasite line A); 5.01 µM (active) in [1] (parasite line B); 5.01 µM (active) in [2]; 3.98 µM (active) in assay [3]; 5.01 µM (active) in [4]; 5.01 µM (active) in assay [5].

Turning to `CCN(CC)C(C)C(=O)c1ccccc1` (configuration not stated), the activity, negative = inhibition was -2.34% (inactive) in assay [1] (parasite line A) and 12.3% (inactive) in assay [1] (parasite line B). In addition, the Potency entry in assay [2], in assay [3], in assay [4] and in assay [5] was “inactive” each time.

As to `CNC(=O)NC(O)C(Cl)(Cl)Cl` (configuration not stated), the activity, negative = inhibition is 0.151% (inactive) in assay [1] (parasite line A) and 3.59% (inactive) in [1] (parasite line B). Also, the Potency result in assay [2], in [3], in assay [4] and in [5] was “inactive” in each case.

Source of the values: PubChem BioAssay (NCATS).
